Here are results for 13 compounds from PubChem BioAssay (NCI).

The structures appear in SMILES notation. This is part of a sample that, as a whole, favours compounds with a hit. Of some 79,000 tested, about 15% had one in any assay. Values without a mark were called inactive. Activity calls are given as the source filed them. No stated cut-off is given here; in the data, active means growth inhibition above about 70%; inactive means the rest.

The nature of experiment [1]: NCI Yeast Anticancer Drug Screen. Data for the rad50 strain (AID 155).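 Further: 0% = growth of vehicle-only cultures of the same strain.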 To be noted: S. cerevisiae rad50 strain growth inhibition, active compounds read high. The procedure, abridged: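 Growth of the mutant yeast was measured after compound exposure and referenced to vehicle-treated cultures.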
The nature of experiment [2]: NCI Yeast Anticancer Drug Screen. Data for the mec2-1 strain (AID 157). To be noted: S. cerevisiae mec2-1 strain, active compounds read high. The procedure, abridged: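 Readout is yeast growth inhibition, normalised to vehicle-treated controls, in the mec2-1 strain exposed to compound.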
The nature of experiment [3]: NCI Yeast Anticancer Drug Screen. Data for the sgs1 mgt1 strain (AID 161).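 Further: 0% = growth of cultures given vehicle only.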 To be noted: S. cerevisiae sgs1 mgt1 strain, active compounds read high. The procedure, abridged: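 Yeast cells carrying a defined DNA-repair defect were exposed to test compounds. Growth inhibition was measured relative to vehicle-treated controls.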
Experiment [4] can be described thus: NCI Yeast Anticancer Drug Screen. Data for the cln2 rad14 strain (AID 165).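 Further: 0% = growth equal to vehicle treated cultures.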 To be noted: S. cerevisiae cln2 rad14 strain, active compounds read high. The procedure, abridged: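 Relative to vehicle controls, growth inhibition of compound-treated cln2 rad14 yeast was recorded.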
Experiment [5] can be described thus: NCI Yeast Anticancer Drug Screen. Data for the bub3 strain (AID 167). The following applies: S. cerevisiae bub3 mutant strain, active compounds read high. The procedure, abridged:
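Whole-cell yeast assay. The mutant strain was incubated with compounds, and growth inhibition was determined by comparison with vehicle-treated cells.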

Experiment [6] can be described thus: NCI Yeast Anticancer Drug Screen. Data for the mlh1 rad18 strain (AID 175). To be noted: S. cerevisiae mlh1 rad18 strain growth inhibition, active compounds read high. The procedure, abridged:
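Test agents were incubated with a yeast strain of defined genotype (DNA damage repair defect). Inhibition of growth was derived by comparison with vehicle-exposed cultures.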

The mark [7] stands for this setting: at 5.0 µM (retest, dose inferred, filed as 0.5).
Where [8] appears, read: at 50.0 µM (retest, dose inferred, filed as 5.0).

Take `C1CCC(CCCc2nn[nH]n2)CC1`: the growth inhibition in experiment [1] (setting [7]) is 20%; in experiment [1] (setting [8]), 53%; in experiment [2] (setting [7]) it was -1%; in experiment [2] (setting [8]) it was 64%; in experiment [3] (setting [7]) it was -2%; in experiment [3] (setting [8]), 51%. Further, the growth inhibition in experiment [4] (setting [7]) was 1%; in experiment [4] (setting [8]), 44%; in experiment [5] (setting [7]), 1%; in experiment [5] (setting [8]), 78% (active); in experiment [6] (setting [7]), 13%; in experiment [6] (setting [8]), 61%.

As to `C(CCc1nn[nH]n1)CCC1CCCCC1`, the growth inhibition in experiment [1] (setting [7]) is 13%; in experiment [1] (setting [8]) it was 98% (active); in experiment [2] (setting [7]) it was 10%; in experiment [2] (setting [8]) it was 98% (active); in experiment [3] (setting [7]) it was 11%; in experiment [3] (setting [8]) it was 95% (active). Moreover, the growth inhibition was 19% in experiment [4] (setting [7]); 97% (active) in experiment [4] (setting [8]); 11% in experiment [5] (setting [7]); 98% (active) in experiment [5] (setting [8]); -16% in experiment [6] (setting [7]); 97% (active) in experiment [6] (setting [8]).

With `CC(=O)c1ccc2c(c1)sc1cc(C(C)=O)ccc12`, the growth inhibition in experiment [1] (setting [7]) was 30%; in experiment [1] (setting [8]), 98% (active); in experiment [2] (setting [7]), 15%; in experiment [2] (setting [8]) it was 98% (active); in experiment [3] (setting [7]) it was 8%; in experiment [3] (setting [8]), 99% (active). The growth inhibition in experiment [4] (setting [7]) was 9%; in experiment [4] (setting [8]) it was 97% (active); in experiment [5] (setting [7]) it was 15%; in experiment [5] (setting [8]), 99% (active); in experiment [6] (setting [7]), 23%; in experiment [6] (setting [8]), 98% (active).

`C=COC(=O)c1ccccc1C(=O)OCCCC`: the growth inhibition in experiment [1] (setting [7]) was 8%; in experiment [1] (setting [8]) it was 22%; in experiment [2] (setting [7]), -2%; in experiment [2] (setting [8]), 3%; in experiment [3] (setting [7]) it was 5%; in experiment [3] (setting [8]), 37%. The growth inhibition in experiment [4] (setting [7]) was 7%; in experiment [4] (setting [8]) it was -6%; in experiment [5] (setting [7]) it was 4%; in experiment [5] (setting [8]), 27%; in experiment [6] (setting [7]) it was 18%; in experiment [6] (setting [8]), 6%.

In the case of `COc1cccc(NC(=O)c2c(SC)n[nH]c2N)c1`, the growth inhibition in experiment [1] (setting [7]) is 26%; in experiment [1] (setting [8]), 99% (active); in experiment [2] (setting [7]), 38%; in experiment [2] (setting [8]) it was 98% (active); in experiment [3] (setting [7]), 35%; in experiment [3] (setting [8]), 99% (active). Moreover, the growth inhibition in experiment [4] (setting [7]) is 30%; in experiment [4] (setting [8]), 75% (active); in experiment [5] (setting [7]) it was 43%; in experiment [5] (setting [8]) it was 99% (active); in experiment [6] (setting [7]) it was 11%; in experiment [6] (setting [8]), 91% (active).

In the case of `C/C(=N\Nc1ccc(Cl)cc1)C(=O)O`, the growth inhibition in experiment [1] (setting [7]) is 17%; in experiment [1] (setting [8]), 97% (active); in experiment [2] (setting [7]), -2%; in experiment [2] (setting [8]) it was 98% (active); in experiment [3] (setting [7]), 14%; in experiment [3] (setting [8]) it was 99% (active). The growth inhibition was 8% in experiment [4] (setting [7]); 98% (active) in experiment [4] (setting [8]); 29% in experiment [5] (setting [7]); 99% (active) in experiment [5] (setting [8]); -29% in experiment [6] (setting [7]); 96% (active) in experiment [6] (setting [8]).

Consider `Cc1ccccc1OCc1cccc(Cl)c1`, for which the growth inhibition in experiment [1] (setting [7]) was 8%; in experiment [1] (setting [8]), 23%; in experiment [2] (setting [7]), -1%; in experiment [2] (setting [8]) it was 4%; in experiment [3] (setting [7]), 4%; in experiment [3] (setting [8]) it was 43%. The growth inhibition in experiment [4] (setting [7]) was 9%; in experiment [4] (setting [8]), -10%; in experiment [5] (setting [7]) it was 4%; in experiment [5] (setting [8]), 17%; in experiment [6] (setting [7]), -5%; in experiment [6] (setting [8]), 6%.

Take `O=C(O)/C=C\C(=O)NNc1ccccc1`: the growth inhibition is 12% in experiment [1] (setting [7]); 96% (active) in experiment [1] (setting [8]); -2% in experiment [2] (setting [7]); 95% (active) in experiment [2] (setting [8]); 5% in experiment [3] (setting [7]); 98% (active) in experiment [3] (setting [8]). Besides, the growth inhibition in experiment [4] (setting [7]) is 10%; in experiment [4] (setting [8]), 82% (active); in experiment [5] (setting [7]) it was 14%; in experiment [5] (setting [8]) it was 99% (active); in experiment [6] (setting [7]) it was -7%; in experiment [6] (setting [8]) it was 94% (active).

In the case of `CC(C)CNC(=O)C(C)O` (stereo unspecified), the growth inhibition was 13% in experiment [1] (setting [7]); 88% (active) in experiment [1] (setting [8]); 2% in experiment [2] (setting [7]); 18% in experiment [2] (setting [8]); 4% in experiment [3] (setting [7]); 40% in experiment [3] (setting [8]). The growth inhibition in experiment [4] (setting [7]) was 2%; in experiment [4] (setting [8]), 14%; in experiment [5] (setting [7]), 0%; in experiment [5] (setting [8]) it was 7%; in experiment [6] (setting [7]), 12%; in experiment [6] (setting [8]), 40%.

On to `OCCNC(c1ccc(Cl)cc1)C(O)c1ccc(Cl)cc1` (stereo unspecified), for which the growth inhibition in experiment [1] (setting [7]) was 5%; in experiment [1] (setting [8]), 62%; in experiment [2] (setting [7]) it was -3%; in experiment [2] (setting [8]), 13%; in experiment [3] (setting [7]), 0%; in experiment [3] (setting [8]) it was 77% (active). Besides, the growth inhibition is 11% in experiment [4] (setting [7]); 8% in experiment [4] (setting [8]); 6% in experiment [5] (setting [7]); 55% in experiment [5] (setting [8]); -4% in experiment [6] (setting [7]); 59% in experiment [6] (setting [8]).

Turning to `CSC(SC)=C(C#N)C(=O)Nc1cccc(Cl)c1`, the growth inhibition in experiment [1] (setting [7]) was 78% (active); in experiment [1] (setting [8]), 97% (active); in experiment [2] (setting [7]) it was 62%; in experiment [2] (setting [8]), 99% (active); in experiment [3] (setting [7]), 65%; in experiment [3] (setting [8]), 99% (active). For the same compound, the growth inhibition in experiment [4] (setting [7]) was 39%; in experiment [4] (setting [8]), 98% (active); in experiment [5] (setting [7]), 65%; in experiment [5] (setting [8]), 99% (active); in experiment [6] (setting [7]) it was 56%; in experiment [6] (setting [8]) it was 97% (active).

Take `Cc1ccc(-c2c(C#N)c(-c3ccc(C)cc3)n(NS(=O)(=O)c3ccccc3)c(=O)c2C#N)cc1`: the growth inhibition was 30% in experiment [1] (setting [7]); 84% (active) in experiment [1] (setting [8]); 38% in experiment [2] (setting [7]); 94% (active) in experiment [2] (setting [8]); 29% in experiment [3] (setting [7]); 94% (active) in experiment [3] (setting [8]). Besides, the growth inhibition in experiment [4] (setting [7]) is 53%; in experiment [4] (setting [8]), 93% (active); in experiment [5] (setting [7]), 52%; in experiment [5] (setting [8]), 95% (active); in experiment [6] (setting [7]), 33%; in experiment [6] (setting [8]), 85% (active).

Turning to `CCCCCCN(CCCCCC)CCCCCCCCCCCO`, the growth inhibition in experiment [1] (setting [7]) is 15%; in experiment [1] (setting [8]) it was 98% (active); in experiment [2] (setting [7]), 7%; in experiment [2] (setting [8]), 98% (active); in experiment [3] (setting [7]), 10%; in experiment [3] (setting [8]), 99% (active). For the same compound, the growth inhibition in experiment [4] (setting [7]) is 12%; in experiment [4] (setting [8]), 98% (active); in experiment [5] (setting [7]), 16%; in experiment [5] (setting [8]) it was 99% (active); in experiment [6] (setting [7]), 11%; in experiment [6] (setting [8]), 94% (active).
